Tested on: Vero E6 infected with SARS-CoV-2
Assay: inhibition of SARS-CoV-2 cytopathic effect; higher = more antiviral protection, active = above 15
Details: 48 h

Measured: inhibition of SARS-CoV-2 cytopathic effect

CC1(C)O[C@@H]2C[C@H]3[C@@H]4CCC5=CC(=O)C=C[C@]5(C)[C@H]4[C@@H](O)C[C@]3(C)[C@]2(C(=O)CO)O1 [desonide]
inactive: 1 nM 1.41% | 8.33 nM 2.82% | 100 nM 5.19% | 833.33 nM 5.19% | 10000 nM 1.37%

COc1cc(NC(=O)c2ccccn2)ccc1Cl
inactive: 1 nM -0.99% | 8.33 nM -1.87% | 100 nM 1.63% | 833.33 nM 2.18% | 10000 nM 1.18%

COc1cc2c(cc1OC)-c1cc3nc4ccccc4nc3n1C(C)(C)C2
inactive: 1 nM 2.63% | 8.33 nM 1.86% | 100 nM 1.86% | 833.33 nM -2.74% | 10000 nM -7.6%

COc1ccccc1OCC(O)CO (stereo not given) [guaifenesin]
inactive: 1 nM 1.29% | 8.33 nM 1.07% | 100 nM 0% | 833.33 nM 0.99% | 10000 nM 0.94%

O=C(/C=C/C=C/c1ccc2c(c1)OCO2)N1CCCCC1 [piperine]
inactive: 1 nM -1.58% | 8.33 nM -1.88% | 100 nM -3.68% | 833.33 nM -2.45% | 10000 nM 5.15%

NS(=O)(=O)c1cc2c(cc1Cl)N=C(CSCc1ccccc1)NS2(=O)=O [benzthiazide]
inactive: 1 nM 3.18% | 8.33 nM 0.15% | 100 nM 0.52% | 833.33 nM 2.56% | 10000 nM -0.2%

CN1CCN(c2cc(-c3ccccc3)nc(N)n2)CC1
inactive: 1 nM 2.02% | 8.33 nM 3.76% | 100 nM 2.45% | 833.33 nM 4.99% | 10000 nM 2.49%

COC(=O)c1sccc1S(=O)(=O)Nc1ccc(Nc2ccccc2)cc1OC
inactive: 1 nM 2.58% | 8.33 nM 5.94% | 100 nM 2.5% | 833.33 nM 5.14% | 10000 nM 8.94%

CNC(=O)c1cc2c(cn1)[nH]c1ccccc12
inactive: 1 nM 1.51% | 8.33 nM -0.17% | 100 nM 1.17% | 833.33 nM -0.08% | 10000 nM 1.58%

CC(C)Cc1ccc(C(C)C(=O)O)cc1 (stereo not given) [ibuprofen]
inactive: 1 nM 1.03% | 8.33 nM -0.113% | 100 nM -0.0767% | 833.33 nM 1.1% | 10000 nM -0.35%

O.O.O.O.O=C([O-])CC(O)(CC(=O)[O-])C(=O)[O-].[Li+].[Li+].[Li+] [lithium-citrate]
inactive: 1 nM 0.34% | 8.33 nM -0.51% | 100 nM -1.43% | 833.33 nM 1.38% | 10000 nM 1.33%

CC(=O)NCCc1c[nH]c2ccccc12 [N-acetyltryptamine]
inactive: 1 nM 0.9% | 8.33 nM 2.35% | 100 nM 2.28% | 833.33 nM -0.38% | 10000 nM 2.53%

CCS(=O)(=O)N1CCC([C@@H](C)n2c(C)c(C(=O)NCc3c(OC)cc(C)[nH]c3=O)c3ccccc32)CC1
inactive: 1 nM 0.38% | 8.33 nM 2.34% | 100 nM 0.88% | 833.33 nM 0.2% | 10000 nM -1.12%

Nc1nccc(-c2c(-c3ccc(F)cc3)ncn2C2CCCCC2)n1
inactive: 1 nM 3.7% | 8.33 nM 3.92% | 100 nM -2.24% | 833.33 nM -0.2% | 10000 nM 1.35%

CC(=O)OCC1=C(C(=O)O)N2C(=O)[C@@H](NC(=O)CSc3ccncc3)[C@H]2SC1 [cephapirin]
inactive: 1 nM -1.67% | 8.33 nM 4.78% | 100 nM 6.28% | 833.33 nM 5.89% | 10000 nM 2.88%

Cc1[nH]c2ccc(F)cc2c1-c1nc2c3cccnc3c3ncccc3c2[nH]1
inactive: 1 nM 0.2% | 8.33 nM 1.01% | 100 nM 0.29% | 833.33 nM -0.86% | 10000 nM 2.7%

CC1(COc2ccc3c(c2)ncn3-c2ccc3cccc(N4CCC(N)CC4)c3n2)COC1 [crenolanib]
inactive: 1 nM -0.58% | 8.33 nM 1.15% | 100 nM 2.74% | 833.33 nM 2.21% | 10000 nM 0.74%

N[C@@H](Cc1cc(CP(=O)(O)O)cc(-c2ccccc2Cl)c1)C(=O)O
inactive: 1 nM 8.76% | 8.33 nM 0.31% | 100 nM 1.79% | 833.33 nM 1.85% | 10000 nM 1.74%

Nc1nc(=O)n([C@@H]2O[C@H](CO)[C@@H](O)[C@@H]2F)cc1I [fiacitabine]
inactive: 1 nM -1.38% | 8.33 nM -1.55% | 100 nM 2.03% | 833.33 nM -1.22% | 10000 nM -0.56%

CCNC(=O)[C@H]1O[C@@H](n2cnc3c(N)nc(NCCc4ccc(CCC(=O)O)cc4)nc32)[C@H](O)[C@@H]1O
inactive: 1 nM -1.55% | 8.33 nM -1.11% | 100 nM -2.43% | 833.33 nM -1.74% | 10000 nM 1.23%

CN1CCC[C@@H](CC2c3ccccc3Sc3ccccc32)C1 (racemic) [metixene]
inactive: 1 nM -0.25% | 8.33 nM 1.09% | 100 nM 1.62% | 833.33 nM -0.01%
active: 10000 nM 42.2%

CCCCCS(=O)(=O)CCCCCCCCCCn1c(-c2ccc(O)cc2)c(C)c2cc(O)ccc21
inactive: 1 nM 1.18% | 8.33 nM -2.92% | 100 nM -0.42% | 833.33 nM -1.6% | 10000 nM -5.93%

C/C(=C\c1ccc(C(=O)O)cc1)c1ccc2c(c1)C(C)(C)CCC2(C)C
inactive: 1 nM -0.5% | 8.33 nM -1.23% | 100 nM -2.43% | 833.33 nM 0.15% | 10000 nM 3.67%

Nc1nc(=O)c2nc(CNc3ccc(C(=O)N[C@@H](CCC(=O)O)C(=O)O)cc3)cnc2[nH]1 [folic-acid]
inactive: 1 nM -1.27% | 8.33 nM 1.24% | 100 nM 0.24% | 833.33 nM 1.38% | 10000 nM -0.44%

CCOP(=S)(OCC)Oc1ccc2c(C)c(Cl)c(=O)oc2c1 [coumophos]
inactive: 1 nM -3.33% | 8.33 nM 0.82% | 100 nM 0.18% | 833.33 nM -2.21% | 10000 nM -0.05%

CCN(CCO)CCCC(C)Nc1ccnc2cc(Cl)ccc12 (stereo not given) [hydroxychloroquine]
inactive: 1 nM -0.29% | 8.33 nM 2.78% | 100 nM -0.76% | 833.33 nM 0% | 10000 nM -0.85%

CCCC(=O)O[C@]1(C(=O)COC(C)=O)CC[C@H]2[C@@H]3C[C@H](F)C4=CC(=O)C=C[C@]4(C)[C@@]3(F)[C@@H](O)C[C@@]21C [difluprednate]
inactive: 1 nM 1.05% | 8.33 nM 1.55% | 100 nM 1.52% | 833.33 nM 1.03% | 10000 nM 6.96%

COc1ccc(CC2NCCc3c2[nH]c2ccc(C)cc32)c(Cl)c1OC (stereo not given)
inactive: 1 nM 0.04% | 8.33 nM 1.87% | 100 nM 6.67% | 833.33 nM -1.77% | 10000 nM -7.05%

O=C1Nc2ccc(I)cc2C1=Cc1cc(Br)c(O)c(Br)c1
inactive: 1 nM 2.36% | 8.33 nM 0.05% | 100 nM 1.54% | 833.33 nM 2.76% | 10000 nM 8.55%

O=C(CCc1ccc(O)cc1)c1c(O)cc(O)cc1O[C@@H]1O[C@H](CO)[C@@H](O)[C@H](O)[C@H]1O [phlorizin]
inactive: 1 nM -2.08% | 8.33 nM 0% | 100 nM -10.3% | 833.33 nM 0.18% | 10000 nM 1.43%

O=C1CS[C@@H](c2ccccc2Cl)c2cc(Cl)ccc2N1 (racemic)
inactive: 1 nM 1.66% | 8.33 nM -2.6% | 100 nM -1.47% | 833.33 nM 5.44% | 10000 nM 7.2%

Cc1cccc(CN2CCN(C(c3ccccc3)c3ccc(Cl)cc3)CC2)c1 (stereo not given) [meclizine]
inactive: 1 nM 4.53% | 8.33 nM 3.44% | 100 nM 2.18% | 833.33 nM 4.25% | 10000 nM 3.46%

C[C@@H]1NC(=O)[C@@H]2CCCN2C(=O)[C@H](CC(N)=O)NC(=O)[C@@H]2CSSC[C@H](N)C(=O)N[C@H]3CSSC[C@H](NC1=O)C(=O)N[C@@H]([C@@H](C)O)C(=O)NCC(=O)N[C@H](C(=O)N[C@@H](Cc1ccc(O)cc1)C(=O)O)CSSC[C@H](NC(=O)[C@H](Cc1ccc(O)cc1)NC(=O)[C@H](CCC(=O)O)NC3=O)C(=O)N2 [linaclotide]
inactive: 1 nM -2.9% | 8.33 nM 0.88% | 100 nM 1.75% | 833.33 nM 1% | 10000 nM 3.24%

CN1CCN(c2cccc(Nc3nc4c(-c5ccc(S(C)(=O)=O)cc5)cccn4n3)c2)CC1
inactive: 1 nM -0.26% | 8.33 nM 0.06% | 100 nM 0.85% | 833.33 nM -0.58% | 10000 nM -4.01%

COc1cc(N)c(Cl)cc1C(=O)OCCN1CCCCC1
inactive: 1 nM 2.34% | 8.33 nM 2.09% | 100 nM 1.8% | 833.33 nM 1.01% | 10000 nM 2.59%

COc1cccc(CCc2ccccc2OCC(CN(C)C)OC(=O)CCC(=O)O)c1 (stereo not given) [sarpogrelate]
inactive: 1 nM -0.45% | 8.33 nM -1.71% | 100 nM -2.81% | 833.33 nM -0.22% | 10000 nM -1.72%

c1ccc2c(c1)Sc1ccccc1N2C[C@H]1CN2CCC1CC2 [levomequitazine]
inactive: 1 nM -10.3% | 8.33 nM -6.41% | 100 nM -8.62% | 833.33 nM -7.33% | 10000 nM -13.9%

COC(=O)N[C@H](C(=O)N[C@@H](Cc1ccccc1)[C@@H](O)CN(Cc1ccc(-c2ccccn2)cc1)NC(=O)[C@@H](NC(=O)OC)C(C)(C)C)C(C)(C)C [atazanavir]
inactive: 1 nM -1.78% | 8.33 nM 2.1% | 100 nM 1.84% | 833.33 nM -0.5% | 10000 nM -0.09%

c1ccc2c(c1)[I+]c1ccccc1-2 [diphenyleneiodonium]
inactive: 1 nM 0.63% | 8.33 nM 1.31% | 100 nM -0.64% | 833.33 nM -1.09% | 10000 nM 0.37%

Reference: the supplement of paper PMC13380429
